Most compounds without a hit are left out; they make up all but 2.8% or so of the library.
B2AR arrestin = qHTS assay of beta-arrestin-biased ligands of beta2-adrenergic receptor. Beta-2 adrenergic receptor (Homo sapiens), P07550. beta-arrestin recruitment to beta2AR, cell-based reporter. Potency, µM (series often up to 46.1 µM), most hits filed as activators. 330,000 tested, 0.02% active. AID 492947, 2010; active = well fitted activation curve with a large enough effect; inconclusive = small, poorly fitted or top-dose-only effect; note: nearly all actives have a fitted effect of over 65% in size
DRD3 antagonist = qHTS of D3 Dopamine Receptor Antagonist: qHTS; D(3) dopamine receptor (Homo sapiens), P35462; D3R cells, DiscoveRx beta-arrestin luminescence, antagonist mode; active compounds read low; max response, negative = inhibition, %; 360,000 tested, 2.5% active; in the data active = max response below about -50%; inconclusive = no clear call, values can overlap the other calls
Target sequence (P35462 whole entry, looked up): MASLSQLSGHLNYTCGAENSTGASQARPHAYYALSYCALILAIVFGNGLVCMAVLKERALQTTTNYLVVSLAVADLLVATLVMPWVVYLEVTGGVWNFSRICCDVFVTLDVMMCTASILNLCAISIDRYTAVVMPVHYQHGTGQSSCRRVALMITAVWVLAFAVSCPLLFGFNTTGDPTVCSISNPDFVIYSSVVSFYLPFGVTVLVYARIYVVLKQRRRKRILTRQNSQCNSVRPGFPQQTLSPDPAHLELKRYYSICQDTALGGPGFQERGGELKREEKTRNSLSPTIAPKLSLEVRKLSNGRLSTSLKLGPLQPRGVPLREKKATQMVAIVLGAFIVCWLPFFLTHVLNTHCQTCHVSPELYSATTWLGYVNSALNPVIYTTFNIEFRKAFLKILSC
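Cells expressing the human receptor were seeded at 1500 cells/well, incubated overnight at 37 degrees C in 5% CO2, then exposed to library compounds with dopamine controls for 90 minutes at 37 degrees C before luminescent detection.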
Giardia kill = Small Molecules that selectively kill Giardia lamblia: qHTS; Giardia lamblia trophozoite viability; activity change, % at 7.66 µM, hits read low; 340,000 tested, 0.15% active; in the data active = activity change below about -80%; inconclusive = between about -30% and that limit;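 note: parasites exposed to compound for two days anaerobically before the ATP read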
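Killing of trophozoites was scored by loss of ATP luminescence after a 48 hrs anaerobic exposure to compounds at 37 deg C, using 100 cells per well.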
D3 ag = qHTS of D3 Dopamine Receptor Agonist: qHTS. D(3) dopamine receptor (Homo sapiens), P35462. D3R DiscoveRx beta-arrestin cells, luminescence, 90 min. max activation, %. 410,000 tested, 0.58% active. AID 652048, 2013; in the data active = max activation above about 30%
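Cells at 1500/well, incubated overnight, then treated with pinned compounds (dopamine as control) for 90 min at 37 degrees C. DiscoveRx reagent added for 30 - 60 minutes at room temperature; luminescence read.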
Each line names hits and unclear results; the compound was inactive in the other large screens.

O=C(N1CCN(Cc2ccccc2)CC1)C12CC3CC(CC(C3)C1)C2	DRD3 antagonist -65
CCCCC[C@H](O)/C=C/[C@H]1CCC(=O)[C@@H]1CCCCCCC(=O)N1CCCCC1CO (stereo partly specified)	D3 ag 30
CCc1ccc(OCCCC(=O)Nc2nccs2)cc1	none
C(=C\c1ccccc1)/CN1CCN(C(c2nnnn2C2CCCCC2)C2CC2)CC1 (stereo unspecified)	none (no result: B2AR arrestin, Giardia kill)
COc1ccc(CCNC(=O)c2c(O)c3c([nH]c2=O)CCCC3)cc1	DRD3 antagonist -126
CCN1C(=O)C(=Cc2cccc(OC)c2Oc2ccc([N+](=O)[O-])cc2[N+](=O)[O-])SC1=S	DRD3 antagonist -70
CNC(=O)CSc1nnc(C2CC2)n1-c1ccccc1	none
Clc1nc(NCc2cccs2)c2[nH]cnc2n1	none (no result: B2AR arrestin, DRD3 antagonist, D3 ag)
COc1ccc(CCN(C)C2CCCN(C(=O)CCSC)C2)cc1OC (stereo unspecified)	none
Clc1ccc(-c2csc(=Nc3ccccc3)n2Cc2ccc3c(c2)OCO3)cc1	none (no result: B2AR arrestin, DRD3 antagonist, Giardia kill)
COc1ccccc1CNc1ccc(Br)cn1	D3 ag 33
O=Cc1cccc(OCc2cn(CC(=O)c3ccc(O)cc3)nn2)c1	DRD3 antagonist -53 (no result: B2AR arrestin, Giardia kill)
O=C(O)CCC(C(=O)O)n1c(O)c(C2=c3ccccc3=NC2=O)sc1=S (stereo unspecified)	DRD3 antagonist -103
Cc1ccc2nc(SCC(=O)c3c[nH]c4ccccc34)[nH]c2c1	none
Cc1ccccc1OCC(=O)NCC(=O)OCC(=O)c1ccc2c(c1)CCCC2	none (no result: B2AR arrestin, DRD3 antagonist, D3 ag)
O=C(CC(c1ccccc1)c1cc(Br)ccc1O)NCC1(c2ccccc2)CCCC1 (stereo unspecified)	D3 ag 30 (no result: B2AR arrestin, DRD3 antagonist, Giardia kill)
Oc1ccc(N=Nc2cccc(Cl)c2)cc1C=Nc1ccc(N2CCOCC2)cc1	DRD3 antagonist -76
COc1cc(CN2CCN(c3ccccc3F)CC2)cc(OC)c1O	DRD3 antagonist inconclusive, D3 ag 43
CC1CC(O)CC(C)(C)C1 (stereo unspecified)	none (no result: B2AR arrestin, DRD3 antagonist, Giardia kill)
Cc1cc(N(CCO)CCO)ccc1N=Nc1cc(F)ccc1F	DRD3 antagonist -74
O=C(CCC(=O)N1CCOc2ccc(Cl)cc21)NCCCN1CCOCC1	none
CCOC(=O)CCCN1C(=O)CCn2nc(-c3cn(C)c4ccccc34)cc21	none (no result: B2AR arrestin, DRD3 antagonist, Giardia kill)
Cn1c(SCc2nc3ccccc3c(=O)[nH]2)nc2ccccc21	none
COc1ccc(C[C@@H]2CN3C(=NC[C@@H]3C)N2C[C@H](C)NC(=O)c2ccc(C)c(Br)c2)cc1	none
O=C(CCC(=O)Nc1ccc(Br)cc1)N/N=C/c1cc([N+](=O)[O-])ccc1O	DRD3 antagonist -59
COc1cccc(CN2CCN(Cc3cc(OC)c(OC)c(OC)c3)CC2)c1OC	none
CC1(C(=O)NCCC(F)(F)F)Cc2c(-c3cccc(C(F)(F)F)c3)ccnc2O1 (stereo unspecified)	none (no result: B2AR arrestin, Giardia kill)
CN(C)c1ccc(CNC(=O)c2ccc3c(c2)N(C)C(=O)C2CCCCN32)cc1 (stereo unspecified)	none (no result: B2AR arrestin, DRD3 antagonist, Giardia kill)
C/C(=N/NC(=O)CN(c1ccccc1)S(=O)(=O)c1ccccc1)c1ccccc1O	DRD3 antagonist -52
COc1ccc(-c2nc(CN3CCC(C(=O)NCCCN4CCN(c5ccccc5F)CC4)CC3)c(C)o2)cc1OC	none (no result: B2AR arrestin, DRD3 antagonist, Giardia kill)
Cc1ccc2c(c1)C(=O)C(=O)N2Cc1ccc(Cl)cc1	DRD3 antagonist -63.6
Cc1ccc(C)c(N2CCN(CC3CCCCC3)CC2)c1	DRD3 antagonist -57
Cc1cn(C2CC3OCC(NC(=O)C4CCCN4C(=O)OC(C)(C)C)C3O2)c(=O)[nH]c1=O (stereo unspecified)	none (no result: B2AR arrestin, DRD3 antagonist, D3 ag)
CCOC(=O)Cc1csc(NC(=O)c2csc3c2CCCC3)n1	DRD3 antagonist -63
CCOc1ccc(NC(=O)c2ccc(NC(=S)NC3CCCCC3)cc2)cc1	DRD3 antagonist -68.3
Cc1nnc(Sc2nc3ccccc3o2)c2ccccc12	DRD3 antagonist -68
Cc1cc(OCC(=O)Nc2sc3c(c2C(N)=O)CCCC3)ccc1C(C)C	none (no result: B2AR arrestin, DRD3 antagonist, Giardia kill)
COc1ccc(/C=C2\CCCCC2=O)cc1	none (no result: B2AR arrestin)
O=C(Oc1c(-c2ccccc2)c(=O)n2c3c(cccc13)CC2)c1ccco1	D3 ag 49
O=C1C2C(c3ccccc3)CC=CC2C(c2cccc([N+](=O)[O-])c2)N1Cc1ccccc1 (stereo unspecified)	none (no result: B2AR arrestin, DRD3 antagonist, D3 ag)
Cc1cccc(N2CCN(C(=O)C3CCCN(S(=O)(=O)c4ccc5c(c4)oc(=O)n5C)C3)CC2)c1C (stereo unspecified)	none (no result: B2AR arrestin, DRD3 antagonist, Giardia kill)
Cc1cc2n(n1)CCCN2C(=O)Nc1ccc(Cl)cc1	none (no result: B2AR arrestin, DRD3 antagonist, Giardia kill)
Brc1ccccc1OCCCCN1CCCCC1	DRD3 antagonist -96.6
Cc1cc(F)ccc1NC(=O)CCn1nc(C)c(S(=O)(=O)N2CCCCC2)c1C	none (no result: B2AR arrestin, DRD3 antagonist, Giardia kill)
Cc1ccc2nc(/C(C#N)=C\c3ccc([N+](=O)[O-])o3)[nH]c2c1	none
CC(=O)N1CCOc2cc(S(=O)(=O)NC(C)c3ccccc3)c(Cl)cc21 (stereo unspecified)	DRD3 antagonist -61
Cc1ccc(Cl)cc1N1CCN(CCCNC(=O)C2COc3ccccc3C2)CC1 (stereo unspecified)	none (no result: B2AR arrestin, DRD3 antagonist, Giardia kill)
CCNc1nc(NCC)nc(-n2nc(C)cc2C)n1	B2AR arrestin 7.9µM, Giardia kill inconclusive
Cc1cc(Br)ccc1OCCCCNC(C)(C)C	DRD3 antagonist -66
CC(C)Cn1c(SCc2nc3ccccc3c(=O)[nH]2)nc2ccccc2c1=O	D3 ag 46
CN(C)/N=C/c1cc([N+](=O)[O-])ccc1O	DRD3 antagonist -61
COc1ccc(/C(C)=N\Nc2nc(-c3ccc(Cl)cc3)cc(C(F)(F)F)n2)cc1OC	D3 ag 45
CN1C[C@H](C(=O)N[C@]2(C)O[C@@]3(O)[C@@H]4CCCN4C(=O)[C@H](Cc4ccccc4)N3C2=O)CC2c3cccc4[nH]cc(c34)C[C@H]21 (stereo partly specified)	DRD3 antagonist -65 (no result: B2AR arrestin)
CC(=O)N1CCN(CC(C)(C)NS(=O)(=O)c2ccccc2)CC1	none
Cc1ccc(C(C)C)c(OCCCCCN2CCOCC2)c1	DRD3 antagonist -52
CCc1ccc([C@@H]2CC=C(C(=O)O)[C@H](c3ccc(C(C)(C)C)cc3)N2S(=O)(=O)c2ccc(C)cc2)cc1	D3 ag 31.3
CS(=O)(=O)N1CCN(C/C=C/c2ccccc2)CC1	none
Cc1c(Cl)sn(-c2ccc(Cl)cc2)c1=O	DRD3 antagonist -52
O=C(CCS(=O)(=O)c1cc(Br)cc2c1N(C(=O)C1CC1)CC2)NCc1ccccc1Cl	none (no result: B2AR arrestin, DRD3 antagonist, Giardia kill)
Cc1nn2cc(-c3ccc(OC(C)C)cc3)nc2s1	none (no result: B2AR arrestin, DRD3 antagonist, Giardia kill)
O=C(c1ccc2c(c1)OCO2)C1CCCN(Cc2ccc(OC(F)F)cc2)C1 (stereo unspecified)	DRD3 antagonist -76
CN1CCN(c2ccccc2/C=N/NC(=O)c2cccnc2)CC1	DRD3 antagonist -50

Screening results from PubChem.
